Drawing on PubChem BioAssay (EPA / NIEHS), this text covers outcome and AC50 for 4 molecules.

Active and inactive are the calls of the source. Rule for the calls: active = hit-call score of the fitted dose curve at least 0.9, where 1 is the maximum; inactive = score below 0.9.

What all share (settings): mRNA level, 48 h; actives raise or lower the signal
Read-out in assay [1]: Glutathione S-transferase M3 (GSTM3), GSTM3 (gene 2947)
Briefly: LTEA_HepaRG_GSTM3: Life Technologies and Expression Analysis (LTEA) Assay for Glutathione S-transferase M3 (GSTM3) using HepaRG (AID 2283501). In short, it runs like this:
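HepaRG, plated 48 h, then serum-free induction medium; test chemical 48 h, duplicate; 100 uM top, half-log x8, 0.5% DMSO. Read-out: GSTM3 mRNA (TaqMan qRT-PCR, Fluidigm array). Bidirectional fit vs DMSO.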

Read-out in assay [2]: Hypoxia-inducible factor 1-alpha (Homo sapiens) (UniProt Q16665)
Description: LTEA_HepaRG_HIF1A: Life Technologies and Expression Analysis (LTEA) Assay for Hypoxia-inducible factor 1 (HIF1A) Trancription factor using HepaRG (AID 2283503).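 Note: HIF1A transcript by TaqMan qRT-PCR normalized to ACTB GAPDH and POLR2A.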 An outline of the steps: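 Gain- or loss-of-signal HIF1A mRNA changes are fitted against a DMSO baseline. HepaRG cultures receive eight concentrations, highest 100 uM, for 48 h in serum-free induction medium with 0.5% DMSO.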

Read-out in a further assay: HGF (gene 3082)
Description: LTEA_HepaRG_HGF: Life Technologies and Expression Analysis (LTEA) Assay for Hepatocyte Growth Facto (HGF) using HepaRG (AID 2283505). In short, it runs like this:
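Read-out is HGF transcript level by qRT-PCR, normalized to three housekeeping genes, fitted bidirectionally against 0.5% DMSO vehicle. Human HepaRG cells received test chemicals for 48 h at up to 100 uM.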

Read-out in assay [3]: Insulin Like Growth Factor 1 (IGF1), IGF1 (gene 3479)
Briefly: LTEA_HepaRG_IGF1: Life Technologies and Expression Analysis (LTEA) Assay for Insulin Like Growth Factor 1 (IGF1) using HepaRG (AID 2283506). An outline of the steps:
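qRT-PCR readout of IGF1 mRNA, normalized to three housekeeping genes, after 48 h chemical exposure of HepaRG cells. Concentrations: 8-point half-log series, top 100 uM, 0.5% DMSO vehicle. Gain or loss fitted against DMSO baseline.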

Read-out in assay [4]: Insulin-like growth factor-binding protein 1 (IGFBP1), IGFBP1 (gene 3484)
Briefly: LTEA_HepaRG_IGFBP1: Life Technologies and Expression Analysis (LTEA) Assay for Insulin-like growth factor-binding protein 1 (IGFBP1) using HepaRG (AID 2283508). An outline of the steps:
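Thawed HepaRG cells are plated for 48 h, switched to serum-free induction medium, then dosed in duplicate for another 48 h (100 uM top, half-log steps). Lysates in RLT go to qRT-PCR, and gain or loss of signal is fitted relative to vehicle.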

Read-out in assay [5]: Interleukin 6 (IL6), IL6 (gene 3569)
Briefly: LTEA_HepaRG_IL6: Life Technologies and Expression Analysis (LTEA) Assay for Interleukin 6 (IL6) using HepaRG (AID 2283509). In short, it runs like this: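 qRT-PCR read-out of IL6 transcript, normalized to three housekeeping genes, after 48 h chemical exposure of HepaRG cells; 8-point half-log series, top 100 uM, 0.5% DMSO vehicle. Bidirectional curve fitting against DMSO baseline.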

Read-out in assay [6]: Interleukin 6 Receptor (IL6R), IL6R (gene 3570)
Description: LTEA_HepaRG_IL6R: Life Technologies and Expression Analysis (LTEA) Assay for Interleukin 6 Receptor (IL6R) using HepaRG (AID 2283510).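 For AC50: differentiated human HepaRG liver cells in serum-free induction medium; TaqMan qRT-PCR signal normalized to ACTB GAPDH and POLR2A housekeeping genes.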 An outline of the steps:
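HepaRG, 48 h exposure, 8-pt half-log series, top 100 uM, 0.5% DMSO vehicle, duplicates. Read-out: TaqMan qRT-PCR of IL6R transcript, housekeeping-gene normalized. Gain or loss fitted relative to DMSO baseline.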

Read-out in assay [7]: Keratin 19 (KRT19), KRT19 (gene 3880)
Description: LTEA_HepaRG_KRT19: Life Technologies and Expression Analysis (LTEA) Assay for Keratin 19 (KRT19) using HepaRG (AID 2283512). In short, it runs like this: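 KRT19 transcript levels, measured by Fluidigm qRT-PCR against three housekeeping genes, are fitted for gain or loss of signal relative to DMSO. Human HepaRG cells receive test chemicals (top 100 uM, half-log steps, 0.5% DMSO) for 48 hours.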

Read-out in assay [8]: JUN Transcription Factor, JUN (gene 3725)
Briefly: LTEA_HepaRG_JUN: Life Technologies and Expression Analysis (LTEA) Assay for JUN Transcription Factor using HepaRG (AID 2283513). An outline of the steps:
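HepaRG, 48 h exposure, 8-pt half-log series top 100 uM, 0.5% DMSO, duplicate. JUN mRNA by qRT-PCR (Fluidigm), housekeeping-normalized (ACTB/GAPDH/POLR2A); bidirectional curve fit vs DMSO baseline.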

Read-out in assay [9]: Lipase C (LIPC), LIPC (gene 3990)
Briefly: LTEA_HepaRG_LIPC: Life Technologies and Expression Analysis (LTEA) Assay for Lipase C (LIPC) using HepaRG (AID 2283514). In short, it runs like this:
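HepaRG, 48 h exposure, 8-pt half-log series from 100 uM in 0.5% DMSO, duplicates. Readout: LIPC mRNA by Fluidigm qRT-PCR, housekeeping-normalized (ACTB/GAPDH/POLR2A). Gain or loss fitted bidirectionally against DMSO baseline.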

Read-out in assay [10]: Lipoprotein lipase (LPL), LPL (gene 4023)
Briefly: LTEA_HepaRG_LPL: Life Technologies and Expression Analysis (LTEA) Assay for Lipoprotein lipase (LPL) using HepaRG (AID 2283515). In short, it runs like this:
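HepaRG, 48 h exposure, 8-pt half-log dilutions from 100 uM, 0.5% DMSO vehicle, duplicates; qRT-PCR (Fluidigm array) of LPL mRNA vs housekeeping genes; bidirectional curve fit relative to DMSO baseline.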

Read-out in assay [11]: MicroRNA 122 (MIR122), gene 406906
Briefly: LTEA_HepaRG_MIR122: Life Technologies and Expression Analysis (LTEA) Assay for MicroRNA 122 (MIR122) using HepaRG (AID 2283516). Note: the transcript read is the microRNA miR-122. In short, it runs like this: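 qRT-PCR read-out (TaqMan, Fluidigm array), normalized to three housekeeping genes; HepaRG cells dosed 48 h at 8 concentrations up to 100 uM in 0.5% DMSO, duplicate; gain or loss fitted against DMSO baseline.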

Read-out in assay [12]: matrix metalloproteinase-10 (MMP10), MMP10 (gene 4319)
Description: LTEA_HepaRG_MMP10: Life Technologies and Expression Analysis (LTEA) Assay for matrix metalloproteinase-10 (MMP10) using HepaRG (AID 2283517). In short, it runs like this: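 Transcript levels come from Fluidigm qRT-PCR normalized to three housekeeping genes, with curves fitted bidirectionally against 0.5% DMSO. Human HepaRG cells were dosed for 48 hours at concentrations up to 100 uM.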

Read-out in the next assay: MYC, MYC (gene 4609)
Briefly: LTEA_HepaRG_MYC: Life Technologies and Expression Analysis (LTEA) Assay for MYC using HepaRG (AID 2283518). In short, it runs like this:
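HepaRG, ~100,000 cells/well, collagen I; 48 h plating; serum-free induction medium; 48 h dosing, duplicate, 100 uM top, half-log, 0.5% DMSO; total RNA → qRT-PCR MYC; gain/loss fit vs DMSO.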

Read-out in assay [13]: matrix metalloproteinase-3 (MMP3), MMP3 (gene 4314)
Description: LTEA_HepaRG_MMP3: Life Technologies and Expression Analysis (LTEA) Assay for matrix metalloproteinase-3 (MMP3) using HepaRG (AID 2283519). In short, it runs like this: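 qRT-PCR read-out of MMP3 mRNA (normalised to three housekeeping genes) in HepaRG liver cells after 48 h chemical exposure; 8-point half-log series, top 100 uM, 0.5% DMSO vehicle. Bidirectional curve fitting against DMSO baseline.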

Read-out in assay [14]: Nuclear factor NF-kappa-B p105 subunit (Homo sapiens) (UniProt P19838)
Briefly: LTEA_HepaRG_NFKB1: Life Technologies and Expression Analysis (LTEA) Assay for Nuclear Factor Kappa B Subunit 1 (NFKB1) using HepaRG (AID 2283521).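 For outcome: differentiated human HepaRG liver cells in serum-free induction medium; TaqMan qRT-PCR transcript normalised to ACTB GAPDH and POLR2A housekeeping genes.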 In short, it runs like this: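 NFKB1 transcript was measured by TaqMan qRT-PCR on Fluidigm arrays, normalised to three housekeeping genes and fitted in both directions against 0.5% DMSO. HepaRG cells were dosed in duplicate for 48 h in serum-free induction medium, eight half-log steps from 100 uM.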

Read-out in assay [15]: Protein phosphatase 2A (PPP2R4), PTPA (gene 5524)
Description: LTEA_HepaRG_PPP2R4: Life Technologies and Expression Analysis (LTEA) Assay for Protein phosphatase 2A (PPP2R4) using HepaRG (AID 2283522). In short, it runs like this:
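HepaRG, 48 h exposure, 8-pt half-log series from 100 uM, 0.5% DMSO vehicle, duplicates. Readout: PPP2R4 mRNA, Fluidigm qRT-PCR, housekeeping-normalized. Bidirectional curve fit vs DMSO baseline.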

Read-out in assay [16]: Phosphatase and tensin (PTEN), PTEN (gene 5728)
Description: LTEA_HepaRG_PTEN: Life Technologies and Expression Analysis (LTEA) Assay for Phosphatase and tensin (PTEN) using HepaRG (AID 2283523). An outline of the steps:
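HepaRG, 48 h exposure, 8-pt half-log series from 100 uM top, 0.5% DMSO vehicle, duplicates. Readout: Fluidigm qRT-PCR of PTEN transcript; housekeeping normalization (ACTB, GAPDH, POLR2A). Gain or loss fitted relative to DMSO baseline.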

Read-out in assay [17]: solute carrier (SLC22A1), SLC22A1 (gene 6580)
Description: LTEA_HepaRG_SLC22A1: Life Technologies and Expression Analysis (LTEA) Assay for solute carrier (SLC22A1) using HepaRG (AID 2283524). An outline of the steps: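 qRT-PCR readout (TaqMan, Fluidigm arrays) of SLC22A1 transcript, normalized to three housekeeping genes; bidirectional curve fit relative to 0.5% DMSO vehicle. Differentiated human HepaRG cells, 48 h chemical exposure, top concentration 100 uM, half-log steps, eight points.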

Read-out in assay [18]: Pyruvate Dehydrogenase Kinase 4 (PDK4), PDK4 (gene 5166)
Briefly: LTEA_HepaRG_PDK4: Life Technologies and Expression Analysis (LTEA) Assay for Pyruvate Dehydrogenase Kinase 4 (PDK4) using HepaRG (AID 2283525). An outline of the steps: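 HepaRG (human liver line), 48 h chemical exposure, 8-pt half-log CRC top 100 uM, 0.5% DMSO vehicle, duplicates. Readout: TaqMan qRT-PCR of PDK4 mRNA, housekeeping-normalized; gain/loss fit relative to DMSO baseline.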

Hypoxia-inducible factor 1-alpha (Homo sapiens), sequence (Q16665 whole entry, looked up): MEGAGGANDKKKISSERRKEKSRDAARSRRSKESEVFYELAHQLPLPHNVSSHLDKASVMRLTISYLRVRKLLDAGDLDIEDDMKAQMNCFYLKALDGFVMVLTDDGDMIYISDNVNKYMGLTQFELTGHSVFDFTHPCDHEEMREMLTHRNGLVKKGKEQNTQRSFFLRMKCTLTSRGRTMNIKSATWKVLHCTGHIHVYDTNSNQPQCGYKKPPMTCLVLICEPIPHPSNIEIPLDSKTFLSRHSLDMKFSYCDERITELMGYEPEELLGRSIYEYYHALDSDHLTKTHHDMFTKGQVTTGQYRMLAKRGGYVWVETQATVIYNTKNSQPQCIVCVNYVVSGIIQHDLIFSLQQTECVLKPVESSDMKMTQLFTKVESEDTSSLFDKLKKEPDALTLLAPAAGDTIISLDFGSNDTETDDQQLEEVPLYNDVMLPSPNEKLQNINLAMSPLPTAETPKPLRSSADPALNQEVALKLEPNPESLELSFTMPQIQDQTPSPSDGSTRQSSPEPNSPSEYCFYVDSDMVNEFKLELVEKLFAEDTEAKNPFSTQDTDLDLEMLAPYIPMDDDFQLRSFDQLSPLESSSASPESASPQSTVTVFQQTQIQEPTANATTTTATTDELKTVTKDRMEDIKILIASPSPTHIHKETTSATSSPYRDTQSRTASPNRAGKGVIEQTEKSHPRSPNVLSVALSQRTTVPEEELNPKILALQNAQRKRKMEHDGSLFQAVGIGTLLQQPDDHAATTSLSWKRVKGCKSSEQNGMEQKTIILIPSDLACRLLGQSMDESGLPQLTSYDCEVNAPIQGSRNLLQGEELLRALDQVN
Nuclear factor NF-kappa-B p105 subunit (Homo sapiens), sequence (P19838 whole entry, looked up): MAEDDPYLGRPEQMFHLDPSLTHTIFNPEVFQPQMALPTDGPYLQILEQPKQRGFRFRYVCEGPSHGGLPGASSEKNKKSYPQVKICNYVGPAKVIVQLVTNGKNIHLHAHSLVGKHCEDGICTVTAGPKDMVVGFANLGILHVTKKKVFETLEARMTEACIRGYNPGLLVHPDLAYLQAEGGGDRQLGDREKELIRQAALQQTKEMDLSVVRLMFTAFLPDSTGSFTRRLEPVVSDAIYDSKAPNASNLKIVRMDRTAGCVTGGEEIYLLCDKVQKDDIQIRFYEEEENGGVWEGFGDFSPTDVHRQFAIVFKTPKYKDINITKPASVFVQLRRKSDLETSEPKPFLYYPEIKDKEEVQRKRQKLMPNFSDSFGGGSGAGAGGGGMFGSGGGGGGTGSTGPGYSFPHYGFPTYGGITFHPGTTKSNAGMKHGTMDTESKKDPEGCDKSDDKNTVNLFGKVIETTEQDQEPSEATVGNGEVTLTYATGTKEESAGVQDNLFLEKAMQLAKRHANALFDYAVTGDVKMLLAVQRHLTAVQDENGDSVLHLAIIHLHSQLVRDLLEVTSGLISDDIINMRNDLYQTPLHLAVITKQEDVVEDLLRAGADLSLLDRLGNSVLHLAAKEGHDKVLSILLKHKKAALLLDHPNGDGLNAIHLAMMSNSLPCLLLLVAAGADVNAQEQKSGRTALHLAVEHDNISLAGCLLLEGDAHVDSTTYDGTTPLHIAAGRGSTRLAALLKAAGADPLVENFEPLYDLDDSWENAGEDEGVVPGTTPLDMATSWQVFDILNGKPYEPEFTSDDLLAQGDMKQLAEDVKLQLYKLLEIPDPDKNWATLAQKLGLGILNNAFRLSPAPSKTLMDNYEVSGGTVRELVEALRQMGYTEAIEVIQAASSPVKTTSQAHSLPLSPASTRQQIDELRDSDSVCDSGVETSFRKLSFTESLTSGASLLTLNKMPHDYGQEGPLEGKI

Regarding `Clc1cccc(Cl)c1`, the result (in assay [1]; in [2]; with HGF (gene 3082); in assay [3]; in assay [4]; in assay [5]) was inactive. For the same molecule, the molecule was called inactive in assay [6], in [7], in assay [8], in assay [9], in assay [10] and in assay [11]. The outcome was “inactive” in assay [12]; “inactive” with MYC, MYC (gene 4609); “inactive” in assay [13]; “inactive” in assay [14]; “inactive” in assay [15]; “inactive” in assay [16]. Further, the molecule was called inactive in assay [17] and in assay [18].

Consider `O=C(N[C@H]1CN2CCC1CC2)c1ccc2c(c1)OCCO2`, for which the outcome (in assay [1]; in [2]; with HGF (gene 3082); in [3]; in assay [4]; in assay [5]) was inactive. Besides, the molecule was called inactive in assay [7], in [8], in assay [9], in [10], in assay [11] and in assay [12]. The outcome with MYC, MYC (gene 4609) was “inactive”; in [13], “inactive”; in assay [15], “inactive”; in [16], “inactive”; in [17] it was “inactive”; in [18], “inactive”. Also, the AC50 in assay [6] is 12.2 µM (active).

`O=C(O)C1(c2ccc3c(c2)OC[C@H](Cc2ccc(-c4ccccc4)cc2)[C@H]3O)CCCC1`: the molecule was classed as inactive (in assay [1]; with HGF (gene 3082); in assay [6]; in assay [7]; in assay [9]; in assay [10]). Moreover, the outcome in [11] is “inactive”; in assay [12], “inactive”; with MYC, MYC (gene 4609) it was “inactive”; in assay [13] it was “inactive”; in assay [17] it was “inactive”. Moreover, the AC50 in [2] is 82.3 µM (active); in assay [3], 15.8 µM (active); in assay [4] it was 50 µM (active); in [5], 78.4 µM (active); in assay [8], 88.4 µM (active); in assay [14], 76 µM (active). The AC50 in assay [15] is 80.5 µM (active); in [16], 91.5 µM (active); in assay [18], 11.4 µM (active).

`CC(C)(C)c1ccccc1O`: the outcome (in assay [1]; in assay [2]; in the assay with HGF (gene 3082); in assay [3]; in [4]; in [5]) was inactive. For the same molecule, the outcome in assay [6], in assay [7], in assay [8], in assay [9], in assay [10] and in [11] was inactive. In addition, the outcome in [12] was “inactive”; in the assay with MYC, MYC (gene 4609), “inactive”; in [13], “inactive”; in assay [14], “inactive”; in assay [15] it was “inactive”; in assay [16], “inactive”. Moreover, the result in [17] and in assay [18] was inactive.
